Records with an inconclusive call do not appear. Active and inactive are the calls of the source. Unless noted, the call rests on the fitted dose curve.
Experiments:
[1] = Cell Viability - BJ (AID 421); details: BJ fibroblast viability, qHTS;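 further: potency means the concentration at half of the fitted maximal effect; cells exposed to compound for 40 hours at 37 °C before readout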
Outline: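 Luminescent ATP signal (CellTiter-Glo, 20 min at room temperature) served as the read-out of viable BJ cells after 40 hours of compound treatment. Responses were scaled between DMSO and 100 uM tamoxifen, and AC50 values were obtained by Hill modeling.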

[2] = Cell Viability - Jurkat (AID 426;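 active means dose-dependent loss of cell ATP signal giving a full or clear fitted curve, ranked by lower potency value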;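 further: potency means the concentration at half of the fitted maximal effect; cells exposed to compound for 40 hours at 37 °C before ATP read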); details: qHTS
Outline: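 Cytotoxicity was scored as loss of cellular ATP, measured by luciferase-based luminescence, in Jurkat clone E6-1 cells after 40 h compound treatment; tamoxifen and doxorubicin served as positive controls.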

[3] = Cell Viability - Hek293 (AID 427;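 active means compounds whose dose-response curve shows a full or clear partial loss of cell viability, called from curve shape rather than a numeric limit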;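 further: potency means the concentration at half of the fitted maximal effect; cells exposed to compound for 40 hours at 37 °C before reading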); details: qHTS
Outline: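 Luminescent ATP read-out (CellTiter-Glo, 20 min RT) after 40 hr compound exposure at 37 °C in complete medium. Signal normalized to DMSO (basal) and 100 uM tamoxifen (100% inhibition); concentration-response fitted with the standard Hill equation to give AC50.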

[4] = Cell Viability - HepG2 (AID 433); details: qHTS;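 further: potency means the concentration at half of the fitted maximal effect; potency for ATP loss meaning cytotoxicity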
Outline: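 Cytotoxicity read as ATP loss (CellTiter-Glo luminescence) after 40 hr compound exposure of HepG2, 1500 cells/well, 37 °C. AC50 by Hill equation; 0% set by DMSO, 100% inhibition by 100 uM tamoxifen.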

[5] = Cell Viability - MRC5 (AID 434); details: MRC5 lung fibroblast viability, qHTS;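 further: potency means the concentration at half of the fitted maximal effect; cells exposed to compound for 40 hours at 37 °C; potency reflects cytotoxicity seen as loss of intracellular ATP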
Outline: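 AC50 values come from Hill-equation fits of intracellular ATP loss, measured by CellTiter-Glo luminescence. Normal lung fibroblasts (MRC5) had 40 hr compound treatment at 37 C, normalized between DMSO and 100 uM tamoxifen.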

[6] = Cell Viability - SK-N-SH (AID 435); details: SK-N-SH neuroblastoma cell viability qHTS; further: potency means the concentration at half of the fitted maximal effect
Outline: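 qHTS cytotoxicity: CellTiter-Glo ATP luminescence after 40 h compound exposure of human neuroblastoma SK-N-SH cells at 37 °C. AC50 derived by Hill-equation fitting, with DMSO as basal and 100 uM tamoxifen as full inhibition.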

[7] = target: Mitogen-activated protein kinase 10 (Mus musculus) (UniProt Q61831); experiment: JNK3 AlphaScreen Assay (AID 530; active means well fitted curve in either direction with a large enough effect, not every such curve was filed as active;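 further: kinase came from lysate of stimulated human HepG2 cells; signal reports phosphorylation of biotinylated GST-cJun 1-79 at Ser73 with 10 µM ATP; on the % scale 0 is the no-effect control and ±100 the full control effect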); details: JNK3 lysate, c-Jun phosphorylation; series mostly up to 57.1 µM
Outline: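 Kinase buffer: 20 mM Tris-HCl pH 7.6, 10 mM MgCl2, 1 mM DTT, 0.1 mM Na3VO4, 0.01% Tween-20; ATP 10 uM. Substrate biotin-GST-cJun(1-79), enzyme from activated HepG2 lysates. Detection by Ser73 phospho-antibody AlphaScreen.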

[8] = Cell Viability - N2a (AID 540; active means well fitted curve in the direction sought with a large enough effect; an effect the other way counts as inactive or inconclusive;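 further: plate controls were DMSO alone for no effect and tamoxifen control for full effect; nearly all actives have a fitted effect of over 45% in size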); details: N2a mouse neuroblastoma cell viability; activity change, negative = cytotoxicity: at 92.2 µM (top of the series)
Outline: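 In this qHTS cytotoxicity screen, ATP-dependent luciferase luminescence reports viable N2a cells after a 40 hr compound exposure in complete culture medium. Potencies are AC50 values from standard Hill equation fits.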

[9] = Cell Viability - NIH 3T3 (AID 541; active means well fitted curve in the direction sought with a large enough effect; an effect the other way counts as inactive or inconclusive;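 further: plate controls were DMSO alone for no effect and tamoxifen positive control for full effect; nearly all actives have a fitted effect of over 25% in size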); details: NIH 3T3 cell viability, qHTS; activity change, negative = cytotoxicity: at 92.2 µM (top of the series)
Outline: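 In this cytotoxicity screen, acute toxicity is scored as an ATP drop measured by CellTiter-Glo in NIH 3T3 fibroblasts following a 40 hr, 37 °C incubation with compound.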

[10] = Cell Viability - HUV-EC-C (AID 542; active means well fitted curve in the direction sought with a large enough effect; an effect the other way counts as inactive or inconclusive; further: on the % scale 0 is the no-effect control and ±100 the full control effect; nearly all actives have a fitted effect of over 35% in size); details: HUV-EC-C endothelial cell viability, qHTS; series mostly up to 92.2 µM
Outline: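 Concentration-dependent ATP loss in HUV-EC-C cells is the measure. Exposure lasts 40 hr at 37 °C; luminescence follows CellTiter-Glo addition, and Hill fits give AC50.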

Cc1ccc(C)c(O)c1
inactive: Potency [1] > 92 µM | Potency [2] > 92 µM | Potency [3] > 92 µM | Potency [4] > 92 µM | Potency [5] > 92 µM | Potency [6] > 92 µM | outcome [7] | activity change, negative = cytotoxicity [8] 3.3% | Potency [9] | Potency [10]

c1ccc2c(c1)Oc1ccccc1S2
inactive: Potency [1] > 92 µM | Potency [2] > 92 µM | Potency [3] > 92 µM | Potency [4] > 92 µM | Potency [5] > 92 µM | Potency [6] > 92 µM | outcome [7] | activity change, negative = cytotoxicity [8] -9.06% | Potency [9] | Potency [10]

CC/C(C)=N/O
inactive: Potency [1] > 92 µM | Potency [2] > 92 µM | Potency [3] > 92 µM | Potency [4] > 92 µM | Potency [5] > 92 µM | Potency [6] > 92 µM | outcome [7] | activity change, negative = cytotoxicity [8] 3.53% | Potency [9] | Potency [10]

Cc1ccc([N+](=O)[O-])c(N)c1
inactive: Potency [1] > 92 µM | Potency [2] > 92 µM | Potency [3] > 92 µM | Potency [4] > 92 µM | Potency [5] > 92 µM | Potency [6] > 92 µM | outcome [7] | activity change, negative = cytotoxicity [8] -4.55% | Potency [9] | Potency [10]

CC=C(Cl)Cl
inactive: Potency [1] > 92 µM | Potency [2] > 92 µM | Potency [3] > 92 µM | Potency [4] > 92 µM | Potency [5] > 92 µM | Potency [6] > 92 µM | outcome [7] | activity change, negative = cytotoxicity [8] -2.96% | Potency [9] | Potency [10]

O=[N+]([O-])c1cccc(Cl)c1
inactive: Potency [1] > 92 µM | Potency [2] > 92 µM | Potency [3] > 92 µM | Potency [4] > 92 µM | Potency [5] > 92 µM | Potency [6] > 92 µM | outcome [7] | activity change, negative = cytotoxicity [8] -8.23% | Potency [9] | Potency [10]

O=C(O)CNC(=O)c1ccc(CO)o1
inactive: Potency [1] > 92 µM | Potency [2] > 92 µM | Potency [3] > 92 µM | Potency [4] > 92 µM | Potency [5] > 92 µM | Potency [6] > 92 µM | outcome [7] | activity change, negative = cytotoxicity [8] -13.4% | Potency [9] | Potency [10]

CCCC=O
inactive: Potency [1] > 92 µM | Potency [2] > 92 µM | Potency [3] > 92 µM | Potency [4] > 92 µM | Potency [5] > 92 µM | Potency [6] > 92 µM | outcome [7] | activity change, negative = cytotoxicity [8] -20.1% | Potency [9] | Potency [10]

BrC/C=C/CBr
inactive: Potency [1] > 92 µM | Potency [2] > 92 µM | Potency [3] > 92 µM | Potency [4] > 92 µM | Potency [5] > 92 µM | Potency [6] > 92 µM | outcome [7] | activity change, negative = cytotoxicity [8] 6.2% | Potency [9] | Potency [10]

NC(=S)NNC(N)=S
inactive: Potency [1] > 92 µM | Potency [2] > 92 µM | Potency [3] > 92 µM | Potency [4] > 92 µM | Potency [5] > 92 µM | Potency [6] > 92 µM | outcome [7] | activity change, negative = cytotoxicity [8] 4.33% | Potency [9] | Potency [10]

Cc1cccc2sc(N)nc12
inactive: Potency [1] > 92 µM | Potency [2] > 92 µM | Potency [3] > 92 µM | Potency [4] > 92 µM | Potency [5] > 92 µM | Potency [6] > 92 µM | outcome [7] | activity change, negative = cytotoxicity [8] -1.12% | Potency [9] | Potency [10]

CC(=O)CC(C)C
inactive: Potency [1] > 92 µM | Potency [2] > 92 µM | Potency [3] > 92 µM | Potency [4] > 92 µM | Potency [5] > 92 µM | Potency [6] > 92 µM | outcome [7] | activity change, negative = cytotoxicity [8] -14.8% | Potency [9] | Potency [10]

CC(O)COC(C)(C)C (stereo not given)
inactive: Potency [1] > 92 µM | Potency [2] > 92 µM | Potency [3] > 92 µM | Potency [4] > 92 µM | Potency [5] > 92 µM | Potency [6] > 92 µM | outcome [7] | activity change, negative = cytotoxicity [8] 1.08% | Potency [9] | Potency [10]

O=C(O)CCSSCCC(=O)O
inactive: Potency [1] > 92 µM | Potency [2] > 92 µM | Potency [3] > 92 µM | Potency [4] > 92 µM | Potency [5] > 92 µM | Potency [6] > 92 µM | outcome [7] | activity change, negative = cytotoxicity [8] 1.39% | Potency [9] | Potency [10]

CCOc1ccc(NC(C)=O)cc1N
inactive: Potency [1] > 92 µM | Potency [2] > 92 µM | Potency [3] > 92 µM | Potency [4] > 92 µM | Potency [5] > 92 µM | Potency [6] > 92 µM | outcome [7] | activity change, negative = cytotoxicity [8] -12.5% | Potency [9] | Potency [10]

From PubChem BioAssay (NCATS)
